For 26 molecules, growth results are on record in PubChem BioAssay (NCI).

This is part of a sample that, as a whole, favours compounds with a hit. Of some 83,000 tested, about 20% had one in any assay.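 Note: values are percent growth. 100 is the growth of untreated cells, values between 100 and 0 indicate rising inhibition; between -100 and 0 indicates cell death.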 Values without a mark were called inactive. Activity calls are given as the source filed them. The calls were made as follows: active = growth percent below 10; inactive = the rest.

The subject of this test is HL-60(TB) leukemia. The test can be described thus: NCI-60 one-dose screen, 48 h (100 = growth as untreated, 0 = no growth, -100 = all killed). Particulars: 10 µM unless noted.
Take `OCCN(CCO)C(=S)S`: the growth is 104%.
As for `Cc1ccc(C)n1/C=C/n1c(C)ccc1C`, the figure is 128%; as for `Cn1c2ccccc2c2c3c(c4c5cccnc5[nH]c4c21)C(=O)N(O)C3=O`, 17.2%; as for `CC(C)(C)N1CC(OC(N)=O)C1`, 110%.
As for `C#CCOC(=O)[C@]1(C)CCC[C@]2(C)[C@H]3C[C@H]4C(C(C)C)=C[C@]3(CC[C@H]21)[C@@H]1C(=O)CCC(=O)[C@@H]14`, the figure is 64.7%.
`CCc1c(C)[nH]c(=O)c(C(N)=O)c1C#N`: the growth is 102%.
As for `CC(C)c1ccc(C(=O)Nc2sc3c(c2C(N)=O)CCC(=O)C3)cc1`, the figure is -11.5% (active); as for `CSc1nc2c(c(=O)n1C)N=C1c3ccccc3C(=O)C1C(c1ccccc1)N2` (stereo unspecified), 84.5%; as for `O=c1cc(-c2ccccc2)nc2cc(-c3ccco3)[nH]n12`, 82.7%.
To `COc1cccc(/C=C/C(=O)c2c(C)nc3ccccc3c2/C=C/c2ccccc2)c1OC` belongs 13.6%; to `Cc1c(N2CCCCC2)[nH]c2ccccc12`, 101%.
To `C=CC(=O)N[C@H](Cc1ccc(-c2cc(Cl)cc(Cl)c2)cc1)[C@H](O)[C@@H](O)C(=O)O` belongs 109%; to `CC1OC(n2c3ccccc3c3c4c(c5c6ccccc6[nH]c5c32)C(=O)N(CCN2CCCC2)C4=O)CC(O)C1O` (stereo unspecified), 44.2%.
Regarding `NC(=S)N/N=C\c1nccc2c(C(F)(F)C(F)(F)C(F)(F)F)cccc12`, the growth was -49.4% (active).
On to `S=C(c1ccccc1)N1CCN(c2cccc(Cl)c2)CC1`, for which the growth was 90.5%.
As for `O=C1c2cccc3cccc(c23)C(=O)N1CCCCN1CCN(CCCCOc2ccc(-c3nc4ccc(N5CCOCC5)cc4[nH]3)cc2)CC1`, the figure is 92.6%.
To `CC1(C)C(=O)CC[C@]2(C)[C@H]3C(=O)C=C4[C@@H]5C[C@@](C)(C(=O)NCCNCCN)CC[C@]5(C)CC[C@@]4(C)[C@]3(C)CC[C@@H]12` belongs 90.1%; to `Cc1ccc(S(=O)(=O)NCN2C(=O)c3ccccc3C2=O)cc1`, 106%.
As for `CC1Cc2c(Cl)ncnc2N(C)c2ccc(O)cc21` (stereo unspecified), the figure is 91.4%.
On to `CC1=CNNc2c3ncnc-3ncn21`, for which the growth was 99.8%.
As for `CN1C(=O)/C(=C/c2ccc(C(=O)Nc3ncc(Cc4ccccc4Cl)s3)cc2)SC1=S`, the figure is 73.1%.
As for `CN1CC(c2ccccc2)C(C(=O)c2ccc(Br)cc2)C12C(=O)Nc1ccccc12` (stereo unspecified), the figure is 99.8%; as for `CCOC(=O)c1cn2ncnc(Oc3ccc(NC(=O)NC4CC4)c(F)c3)c2c1C`, 70.9%; as for `COc1cccc(-c2nn(-c3ccccc3)cc2-c2ccnc(NCCCO)c2)c1`, -7.94% (active).
As for `O=S(=O)(NCCCNc1nccc(-c2c(-c3ccc(F)c(O)c3)nc3sccn23)n1)c1ccc(Cl)cc1`, the growth is 83.1%.
As for `CCN1C(=O)N(CC)C2C1NN=c1s/c(=C3\C(=O)Nc4ccccc43)c(=O)n12` (stereo unspecified), the figure is -25% (active).
